The values that follow come from PubChem BioAssay (NCATS).

The structures appear in SMILES notation. Results filed as inconclusive are left out. Where a call stands in place of a potency, no number is given. Active and inactive are the calls of the source. Calls follow the shape of the dose curve; as a rule, active = well fitted inhibition curve with a large enough effect; inconclusive = small, poorly fitted or top-dose-only effect, or effect the other way; inactive = flat fitted curve, though single readings scatter.
Potency is read from the fitted curve at half-maximal effect.

The target of the assay is ATPase family AAA domain-containing protein 5 (Homo sapiens) (UniProt Q96QE3). Briefly: Validation screen for small molecules that inhibit ELG1-dependent DNA repair in human embryonic kidney (HEK293T) cells expressing luciferase-tagged ELG1 (AID 493107). Also: nearly all actives have a fitted effect of over 70% in size. Particulars: HEK293T ELG1-luciferase level, luminescence, 5-fluorouridine co-treatment, 16 h; series mostly up to 46.1 µM. The text has this: NIH Molecular Libraries Probe Production Network [MLPCN]
Chain of ATPase family AAA domain-containing protein 5 (Homo sapiens) (Q96QE3 whole entry, looked up, the tested form may be a part): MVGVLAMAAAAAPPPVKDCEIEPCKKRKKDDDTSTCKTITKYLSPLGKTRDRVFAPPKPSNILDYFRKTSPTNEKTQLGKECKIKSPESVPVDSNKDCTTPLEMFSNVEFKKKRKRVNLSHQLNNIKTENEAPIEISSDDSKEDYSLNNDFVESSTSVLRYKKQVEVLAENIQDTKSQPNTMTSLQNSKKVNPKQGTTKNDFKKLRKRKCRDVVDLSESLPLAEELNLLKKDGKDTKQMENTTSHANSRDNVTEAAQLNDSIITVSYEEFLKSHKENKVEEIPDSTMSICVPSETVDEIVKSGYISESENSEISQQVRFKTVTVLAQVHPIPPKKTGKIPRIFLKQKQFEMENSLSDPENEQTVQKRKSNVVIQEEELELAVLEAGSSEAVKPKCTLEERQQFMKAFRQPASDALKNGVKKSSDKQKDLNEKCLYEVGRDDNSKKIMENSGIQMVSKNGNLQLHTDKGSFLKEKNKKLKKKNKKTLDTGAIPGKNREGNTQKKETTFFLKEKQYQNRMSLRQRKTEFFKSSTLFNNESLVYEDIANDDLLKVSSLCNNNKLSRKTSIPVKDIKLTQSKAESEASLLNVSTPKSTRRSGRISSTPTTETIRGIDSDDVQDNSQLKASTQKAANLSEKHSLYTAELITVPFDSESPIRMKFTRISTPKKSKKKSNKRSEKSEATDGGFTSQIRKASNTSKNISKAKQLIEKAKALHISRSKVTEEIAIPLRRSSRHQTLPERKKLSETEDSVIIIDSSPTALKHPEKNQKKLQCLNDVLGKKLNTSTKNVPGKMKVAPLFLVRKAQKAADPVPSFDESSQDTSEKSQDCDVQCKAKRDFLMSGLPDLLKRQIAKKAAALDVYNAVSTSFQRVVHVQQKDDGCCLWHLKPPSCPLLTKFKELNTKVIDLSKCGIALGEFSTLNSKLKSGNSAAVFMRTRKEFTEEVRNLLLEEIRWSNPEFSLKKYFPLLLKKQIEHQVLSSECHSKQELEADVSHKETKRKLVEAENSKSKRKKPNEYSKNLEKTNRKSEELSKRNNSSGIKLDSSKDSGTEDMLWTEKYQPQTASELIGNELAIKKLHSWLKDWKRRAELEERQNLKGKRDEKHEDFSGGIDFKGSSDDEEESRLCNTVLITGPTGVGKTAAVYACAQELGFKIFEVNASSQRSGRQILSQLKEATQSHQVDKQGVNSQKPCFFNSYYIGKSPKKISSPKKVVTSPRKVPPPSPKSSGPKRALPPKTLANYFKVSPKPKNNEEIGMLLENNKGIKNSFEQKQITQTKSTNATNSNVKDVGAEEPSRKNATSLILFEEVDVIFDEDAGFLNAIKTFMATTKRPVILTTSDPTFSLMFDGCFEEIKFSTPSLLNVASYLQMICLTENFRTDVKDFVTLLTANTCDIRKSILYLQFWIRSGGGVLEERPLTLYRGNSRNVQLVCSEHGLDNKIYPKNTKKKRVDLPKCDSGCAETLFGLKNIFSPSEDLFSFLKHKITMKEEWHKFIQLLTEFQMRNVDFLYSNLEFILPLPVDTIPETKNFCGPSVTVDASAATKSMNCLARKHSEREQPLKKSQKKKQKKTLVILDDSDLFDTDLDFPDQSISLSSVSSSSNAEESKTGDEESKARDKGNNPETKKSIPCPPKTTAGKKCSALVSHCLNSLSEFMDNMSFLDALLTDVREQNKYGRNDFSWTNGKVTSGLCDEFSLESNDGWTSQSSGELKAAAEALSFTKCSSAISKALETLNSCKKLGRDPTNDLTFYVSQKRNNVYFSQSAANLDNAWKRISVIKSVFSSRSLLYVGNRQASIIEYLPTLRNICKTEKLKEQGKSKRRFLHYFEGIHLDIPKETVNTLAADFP
NIH Chemical Genomics Center [NCGC]
Assay Provider: Kyungjae Myung, NHGRI, NIH
Keywords: MLPCN, qHTS, NCGC, genotoxicity, cancer
Cancer cells divide rapidly compared to normal cells in the body. During cell division, cancer cells need to duplicate their genome by DNA replication. The failure of genome duplication leads to cancer cells' death. Therefore, inhibitors of DNA replication could specifically kill cancer cells. Based on this concept, many chemotherapeutic agents were developed and have been used to treat cancer patients. However, there are a limited number of agents available in the clinical setting, and some of those that do exist have low efficacy and severe side effects. Therefore, if we can find the compounds that effectively block DNA replication either by directly damaging DNA or by inhibiting other cellular mechanisms, the options for cancer treatment will be broadened. With this in mind, we developed a quantitative high-throughput ELG1-luciferase reporter gene assay. Small molecules that specifically block ELG1 function in response to DNA damage can be identified by monitoring the suppression of luciferase activity. Since ELG1 defines a pathway for repairing DNA damage, agents blocking ELG1 function can be used to sensitize cancer cells to chemotherapeutic agents whose mechanism of action involves the induction of DNA damage.
For genotoxicity screening, 2,000 cells in 4 uL/well were dispensed into white, solid-bottom 1536-well plates using a solenoid-based dispenser. Following transfer of 1 uL 5-Fluorouridine and 23 nL compound or DMSO vehicle by a pin tool, the plates were incubated 16 hr at 37 °C and 5% CO2. 5 ul ONE-Glo (Promega) was then added to each plate and following a 30 min incubation at room temperature, luciferase activity was quantified on a ViewLux CCD-based plate reader.
As for `CO/N=C(\C(=O)N[C@@H]1C(=O)N2C(C(=O)O)=C(COC(C)=O)CS[C@H]12)c1csc(N)n1`, the Potency entry was “inactive”.
With `CC(=O)/C=C1\C(=O)N(C)c2ccccc21`, the Potency entry was “inactive”.
Turning to `O=C(Nc1cccc(C(=O)Nc2ccc(S(=O)(=O)O)c3cc(S(=O)(=O)O)cc(S(=O)(=O)O)c23)c1)Nc1cccc(C(=O)Nc2ccc(S(=O)(=O)O)c3cc(S(=O)(=O)O)cc(S(=O)(=O)O)c23)c1`, the Potency entry is “inactive”.
Regarding `COC(=O)c1c(C)[nH]c(C)c1C(=O)c1ccccc1Cc1ccccc1`, the Potency entry was “inactive”.
To `COc1ccc2c(c1)CCC1C2CC[C@@]2(C)C1CC[C@@H]2NCCCCCCN1C(=O)CCC1=O` (stereo not given in full) belongs 25.9 µM (active).
To `O=C1O/C(=C/Br)CCC1c1cccc2ccccc12` (stereo not given) belongs 18.3 µM (active); to `O=c1[nH]c2cc(C(F)(F)F)ccc2n1-c1cc(C(F)(F)F)ccc1O`, “inactive”; to `CC(C)Cc1ccc([C@H](C)C(=O)O)cc1`, “inactive”.
Consider `Oc1ccccc1O`, for which the Potency entry is “inactive”.
As to `COc1cc(SC)ccc1C(=O)N1CCC(Cc2ccccc2)CC1`, the Potency entry is “inactive”.
Next, `CCCCCCCCc1ccc(-c2ccc(C(=O)O)cc2)cc1`: “inactive”.
To `CC(C)NCC(O)COc1cccc2ccccc12` (stereo not given) belongs “inactive”; to `CN(C)c1nc2c(Br)c(Br)c(Br)c(Br)c2[nH]1`, 1.46 µM (active); to `CC(=O)N[C@H](C(=O)O)C(C)(C)SN=O`, “inactive”.
For the compound `OCC1O[C@H]([S-])[C@H](O)[C@@H](O)[C@@H]1O.[Au+]` (stereo not given in full), the Potency result is “inactive”.
Next, `CN1C2CCC1CC(OC(=O)C(O)c1ccccc1)C2` (stereo not given): “inactive”; `Cc1nc2sccn2c(=O)c1CCN1CCC(=C(c2ccccc2)c2ccc(F)cc2)CC1`: “inactive”.
To `CC(C)NC[C@@H](O)c1ccc(O)c(O)c1` belongs “inactive”.
To `COc1cc(C(O)CO)ccc1OS(=O)(=O)O` (stereo not given) belongs “inactive”; to `N#C/C(=C\c1ccc(O)c(O)c1)C(=O)c1ccc(O)c(O)c1`, “inactive”; to `O=C(O)c1cc(=O)c2ccccc2[nH]1`, “inactive”.
In the case of `CCNC(=O)[C@H]1O[C@@H](n2cnc3c(N)nc(NCCc4ccc(CCC(=O)O)cc4)nc32)[C@H](O)[C@@H]1O`, the Potency entry was “inactive”.
To `COc1cc2c(CCNC(C)=O)c[nH]c2cc1Cl` belongs “inactive”; to `C=CC(C)=C[C@@]1(C)SC(=O)C(C)=C1O`, “inactive”.
To `Cc1cc(NC2CCCCC2)nc(-n2nc(C)cc2C)n1` belongs 14.6 µM (active).
Turning to `O=C(O)CC[C@@H](C(=O)O)N1C(=O)c2ccccc2C1=O`, the Potency result was “inactive”.
To `COC1=C(OC)C(=O)c2ccccc2C1=O` belongs “inactive”; to `NC(=S)NCCC[C@H](N)C(=O)O`, “inactive”.
For `CCCC1(C)C(C#N)(C#N)C1(C#N)C#N`, the Potency was 16.4 µM (active).
Next, `CN(C)CCC(c1ccc(Cl)cc1)c1ccccn1` (stereo not given): “inactive”; `C[C@@H](NC(=O)/C(C#N)=C/c1ccc(O)c(O)c1)c1ccccc1`: “inactive”; `COc1ccccc1CNCCCCCCNCCCCCCCCNCCCCCCNCc1ccccc1OC`: “inactive”.
Consider `COc1cccc(OC)c1OCCNCC1COc2ccccc2O1` (stereo not given), for which the Potency result was “inactive”.
Consider `CN1[C@@H](CC(=O)c2ccccc2)CCC[C@H]1C[C@H](O)c1ccccc1`, for which the Potency result is “inactive”.
To `OC[C@H]1O[C@@H](n2cnc3c(Nc4ccccc4)ncnc32)[C@H](O)[C@@H]1O` belongs “inactive”; to `CCCCC/C=C\CC(O)/C=C/c1cccc(CC(O)CCCCO)n1` (stereo not given), “inactive”; to `CN(C)CCCO[C@@H]1[C@H]2OC(C)(C)O[C@H]2O[C@@H]1[C@H](O)CO`, “inactive”.
As for `CNCC[C@H](Oc1ccc(C(F)(F)F)cc1)c1ccccc1`, the Potency entry was “inactive”.
In the case of `O=c1[nH]c2cc([N+](=O)[O-])c([N+](=O)[O-])cc2[nH]c1=O`, the Potency entry is “inactive”.
Next, `CN1CCc2cc(O)c(O)cc2C(c2ccccc2)C1` (stereo not given): “inactive”.
